Source: PubChem (National Center for Advancing Translational Sciences (NCATS))
An excerpt weighted towards active compounds, which were near 21% of everything screened.
Pf growth 96h: Primary qHTS for delayed death inhibitors of the malarial parasite plastid, 96 hour incubation. AID 504834, 2011. Potency, µM (doses to about 28.7 µM), for the others: top-dose activity change, negative = inhibition, most hits filed as inhibitors. P. falciparum luciferase reporter growth, 96 h. hit rate 6.9% among 320,000; further: potency means the concentration at half of the fitted maximal effect; on the % scale 0 is the no-effect control and ±100 the full control effect
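96 h incubation, 37 C, 5% CO2, of luciferase-reporter P. falciparum-infected RBCs (2% hematocrit, 0.05% parasitemia final) with test compounds; endpoint luminescence.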
Cycloheximide cs: Cycloheximide Counterscreen for Small Molecule Inhibitors of Shiga Toxin; hit rate 12% among 300,000; max response, %; cell reporter, cycloheximide protein synthesis inhibition counterscreen; in the data active means max response mostly above about 13%, no sharp cut-off; inactive means mostly below about 14%; further: read at 38.3 µM for the half of the compounds with a filed dose; 0% is about no effect
Shiga inhibitor: A qHTS for Small Molecule Inhibitors of Shiga Toxin | Vero cells, Shiga toxin protein synthesis inhibition reporter | inhibition, % at 38.7 µM | hit rate 9.2% among 290,000 | AID 2315, 2010; in the data active means inhibition mostly above about 28%, no sharp cut-off; inactive means mostly below about 43%; further: 0% is about no effect
Pf growth 48h: Primary qHTS for delayed death inhibitors of the malarial parasite plastid, 48 hour incubation. P. falciparum luciferase growth in erythrocytes, 48 h. Potency, µM (titrated, usually from 28.7 µM), inactives show top-dose activity change, negative = inhibition, hits mostly inhibitors. hit rate 5.9% among 310,000; further: potency means the concentration at half of the fitted maximal effect; on the % scale 0 is the no-effect control and ±100 the full control effect
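A one-generation exposure of luciferase-tagged malaria parasites in RPMI 1640/Albumax erythrocyte culture, 37 C and 5% CO2. Inhibition is inferred from decreased luminescence after adding detection reagent.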
* marks the source's active call; other numbers are inactive results; i = inactive; ? = inconclusive; / = not tested or not shown; [ ] = another dose, or the depositor's remark. Unless noted, the call rests on the fitted dose curve; in most records, active means well fitted inhibition curve with a large enough effect; inconclusive means small, poorly fitted or top-dose-only effect, or another doubt; inactive means no such curve, though single readings can be large or run the other way.

SMILES	Pf growth 96h	Cycloheximide cs	Shiga inhibitor	Pf growth 48h
CC(C)(C)c1ccc(/C=C/C(=O)N2CCN(c3ncccn3)CC2)cc1	-15%	0	-5	-6%
CCN1CCN(C(=O)CCc2nnc(CCc3ccccc3OC)o2)[C@@H](C)C1=O	1%	-3	25	-8%
COc1cc(NC(=O)CC(C)S(=O)(=O)c2ccc3c(c2)NC(=O)CO3)cc(OC)c1OC (stereo unspecified)	?	-3	13	24%
COc1cccc(N2CCN(c3ccc([N+](=O)[O-])cn3)CC2)c1	39%	-4	-13	2%
COc1ccc(-c2ccc(-c3noc(-c4ccccc4C)n3)c(OC)n2)cc1	/	-1	-12	0%
CC1(C(=O)O)CCC(C(=O)Nc2cccc(F)c2)C1(C)C (stereo unspecified)	-26%	1	-13	0%
CN(C(=O)COC(=O)C1CCN(S(=O)(=O)c2cccs2)CC1)c1ccccc1	20%	-1	-9	-27%
CNc1nc(-c2ccc([N+](=O)[O-])cc2)cs1	i	32*	53*	138%
CCOC(=O)CC(=O)Nc1ccc(C)cc1	47%	11	10	31%
CCOC(=O)c1ccc(NC(=S)NN)cc1	?	-3	8	?
COc1ccc(/C=N/NC(=O)C2C(C=C(Cl)Cl)C2(C)C)c(OC)c1 (stereo unspecified)	-6%	-3	-6	7%
Cc1ccccc1OCCn1c(CCNC(=O)C2CCCCC2)nc2ccccc21	/	-2	-5	/
COc1cc(C(=O)OCc2ccc(C)cc2)cc(NC(=O)c2cccs2)c1OC	10µM*	-4	-7	8.3µM*
Cc1ccn2c(NC(=O)C(C)(C)Oc3ccc(Cl)cc3)c(-c3cccs3)nc2c1	12µM*	-1	-9	-22%
COc1ccc(C(=O)NNC(=O)CSc2nnc(C)n2CC2CCCO2)cc1 (stereo unspecified)	11%	-1	-11	-13%
C[C@]1(CO)CCC[C@@]2(C)C1CC[C@@H](CO)[C@@H]2CCc1ccoc1 (stereo partly specified)	-3%	0	-5	-9%
CCc1nnc(NC(=O)CSc2ncc(-c3ccccc3)n2CC)s1	/	-3	-9	/
CCCCc1cc(=O)oc2cc(OCc3nn[nH]n3)ccc12	0%	-3	-11	?
Cc1ccc2[nH]cc(/C=C/c3cc[n+](C)cc3)c2c1	?	-4	-1	-1%[0.00184 µM]
CCc1ccc(OCC(=O)NCCOc2ccccc2)cc1	6%	27*	66	/
Nc1ccc(-n2nnnc2CN2CCOCC2)cc1	?	-2	-2	19%
CN(C)c1ccc(/C=N/N=C/c2ccccc2O)cc1	197%	76*	171*	79%
COc1ccc(-c2[nH]ncc2/C=N\NC(=O)c2ccc(Br)o2)cc1OC	4%	19*	34*	19%
Cc1oc(-c2cccc(C(F)(F)F)c2)nc1CN1CCOCC1	?	26*	54*	?
COc1cc(NC(=O)c2nccnc2N)cc(C(=O)Nc2cccc(C(F)(F)F)c2)c1	?	-2	-3	?
SMILES	Pf growth 96h	Cycloheximide cs	Shiga inhibitor	Pf growth 48h
CCOC(=O)c1ccc(NC(=O)C(CC)(CC)C(=O)OCC)cc1	/	-5	-10	8.3µM*
O=C(Nc1cccnc1)c1ccc(C(=O)Nc2cccnc2)cc1	?	-4	19	5%
CCC(C(=O)N/N=C(\C)c1cccnc1)c1ccccc1 (stereo unspecified)	0%	-1	-3	-5%
Clc1ccc(-c2cn3nc4c(nc3n2)CCCC4)cc1	/	37*	88*	138%
CCn1c(C)c(Br)c(=O)c(C(=O)OC)c1-c1ccc(Cl)cc1	6%	-1	-4	-14%
Cc1cc(C)c2nc(Cl)c(CN(Cc3ccco3)C(=O)Nc3ccccc3C)cc2c1	?	10	14	12µM*
COc1ccc(NC(=O)COC(=O)CC2CC3CCC2C3)c([N+](=O)[O-])c1 (stereo unspecified)	-15%	-8	-14	26%
CC(=O)Oc1ccc(N2C(=O)C3C4C=CC(CC4)C3C2=O)cc1[N+](=O)[O-] (stereo unspecified)	?	2	-11	20%
O=C(C[n+]1cccc2ccccc21)c1ccc(Cl)cc1	18%	1	-2	/
CCCCn1nc2cc(C(=O)NC3CCc4ccccc43)ccc2c1OCC (stereo unspecified)	8.3µM*	-1	11	?
O=C(Cn1cnc2c(nnn2Cc2ccccc2)c1=O)Nc1ccc2c(c1)OCCO2	3%	1	-25	4%
COc1ccc2cc(C(=O)N3CCN(C)CC3)[nH]c2c1	229%	33*	86*	167%
CCc1ccc(NC(=O)COC(=O)Cn2cnc3ccccc32)cc1	42%	/	/	-1%
CCC(=O)NC(c1ccccc1)c1nc2ccccc2[nH]1 (stereo unspecified)	43%	44*	68*	24%
C/C(=N/N1CCN(c2ccccc2)CC1)c1cccc([N+](=O)[O-])c1	4%	33*	64*	0%
CCN1CCN(c2ncnc3c2oc2nc(C(C)C)c4c(c23)CCC4)CC1	3.3µM*	-4	-9	16%
COCc1nnc(NC(=O)C(C)C)s1	/	-1	-4	3%
CC(C)CC(=O)Nc1ccc(S(=O)(=O)N2CCCC2)cc1	?	-1	-6	-2%
CCCCOc1ccc(Cc2c(Cl)nc(SC)nc2N2CCOCC2)cc1	45%	-1	-10	13µM*
N=c1ccn(Cc2ccc(Cl)cc2)cc1	7%	-3	21	1.9µM*
Cc1ccc(C(=O)Nc2cnc3ccccn3c2=O)cc1	/	41*	103*	205%
COc1ccc(CN2CCn3ncc(C(=O)Nc4cccc(C)c4)c3C2=O)cc1	38%	16*	68	-16%
COc1ccc2c(C=O)c[nH]c2c1	8.3µM*	-2	-7	3%
COc1ccc(-n2ncc3c2CC(C)(C)CC3NC(=O)CCN2CCCCC2=O)cc1 (stereo unspecified)	-13%	-1	-11	-8%
CCCCN(C(=O)COC(=O)CSc1ccc([N+](=O)[O-])cc1)c1c(N)n(CCC)c(=O)[nH]c1=O	25%	/	/	20%
SMILES	Pf growth 96h	Cycloheximide cs	Shiga inhibitor	Pf growth 48h
COc1ccc(NS(=O)(=O)c2cc3c4c(c2)CCN4C(=O)CC3)cc1OC	-4%	/	/	?
Cc1c(OCC(=O)N2CCC(C(=O)NCCCC(=O)O)CC2)ccc2c1oc(=O)c1ccccc12	4%	2	-2	-8%
Cc1ccc2c(CN3CCC(C)CC3)cc(=O)oc2c1	/	53*	151*	125%
C/C=C1/C2C=C(C)CC1(N)c1ccc(=O)[nH]c1C2 (stereo unspecified)	/	4	-3	/
CC1SCC(NC(=O)c2ccccc2Cl)CS1 (stereo unspecified)	97%	53*	74*	70%
Cc1nc2ccccn2c1C(=O)N/N=C/c1ccc(F)cc1	?	-2	49	64%
O=C(OCC(=O)C12CC3CC(CC(C3)C1)C2)c1ccc(O)cc1O	33%	/	/	3%
COc1ccccc1-n1cnc2cc(NCc3ccccc3O)ccc21	?	22*	70*	?
COc1ccc(C)cc1NC(=O)C(=O)c1cn(CC(=O)N2CCCC2)c2ccccc12	8.3µM*	1	14	?
Cc1ccccc1C(=O)Nc1ccc(C(=O)N/N=C/c2ccc(F)cc2)cc1	15%	4	-7	?
CCOC(=O)c1c(NC(=O)c2cccnc2)sc(C(C)=O)c1C	?	-1	-10	26%
CCN1C(=O)[C@H]2[C@@H](c3ccc(-c4ccc5c(c4)OCO5)c(OC)c3)N[C@@](CC(C)C)(C(=O)OC)[C@H]2C1=O	13µM*	/	/	6.6µM*
CC(=O)Nc1ccc(NC(=O)c2ccc(Cn3cc(Cl)cn3)cc2)cc1	?	-1	-9	-6%
